Where “and” joins values, the source holds several entries; their conditions need not be identical. Identical values can stand only once. Results filed as inconclusive are left out. Calls of active or inactive are those of the source. Unless noted, calls follow the shape of the dose curve; as a rule, active = well fitted cell-killing curve with a large enough effect; inconclusive = small, poorly fitted or top-dose-only effect; inactive = flat fitted curve, though single readings scatter.
Columns and labels:
[1] = Cell Viability - LYMP2-006 (AID 978); also: series mostly up to about 92 µM; % is scaled to controls: 0 for no effect and ±100 for the full control effect; nearly all actives have a fitted effect of over 60% in size
Procedure, shortened: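 Cells are seeded at 2500 per well and rested 5 hr at 37 C. Compounds are added across a concentration series for 24 hr at 37 C, after which ATP is quantified by luciferase luminescence.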

[2] = Cell Viability - LYMP2-007 (AID 979);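 also: cells exposed to compound for 24 h before reading; 0% = DMSO only and the negative end = 92 µM tetraoctylammonium bromide; nearly all actives have a fitted effect of over 60% in size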
Procedure, shortened: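 Measured via luciferase-based ATP quantitation: lymphoblastoid cells, 24 hr compound exposure at 37 C, AC50 from Hill fits.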

[3] = Cell Viability - LYMP2-008 (AID 980);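 also: cells exposed to compound for 24 h at 37 °C; % is scaled to controls: 0 for no effect and ±100 for the full control effect; nearly all actives have a fitted effect of over 60% in size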
Procedure, shortened: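 Measured: ATP-dependent luminescence, proportional to viable cell number, in human lymphoblastoid cells treated 24 hr with compound in complete culture medium. Values are AC50s from Hill-equation modelling of qHTS titrations.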

[4] = Cell Viability - LYMP2-010 (AID 981); also: % is scaled to controls: 0 for no effect and ±100 for the full control effect; nearly all actives have a fitted effect of over 55% in size
Procedure, shortened: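 This 24 hr viability screen uses LYMP2-010 lymphoblastoid cells, quantifies ATP via luciferase luminescence, and derives AC50 from Hill fits of qHTS concentration-response data.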

[5] = Cell Viability - LYMP2-012 (AID 982);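 also: cellular ATP by luciferase luminescence where a drop means cytotoxicity; cells exposed to compound for one day before reading; 0% = DMSO only and full loss = 92 µM tetraoctylammonium bromide; nearly all actives have a fitted effect of over 55% in size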
[6] = Cell Viability - LYMP2-014 (AID 983);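 also: series mostly up to about 92 µM; cells exposed to compound for 24 h at 37 °C; plate controls were DMSO only for no effect and 92 µM tetraoctylammonium bromide for full effect; nearly all actives have a fitted effect of over 50% in size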
Procedure, shortened: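 Quantitative HTS in lymphoblastoid cells: 24 hr compound exposure, then CellTiter-Glo ATP luminescence. Positive control was tetraoctylammonium bromide, 6.4pM to 92 uM.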

[7] = Cell Viability - LYMP2-016 (AID 984); also: % is scaled to controls: 0 for no effect and ±100 for the full control effect; nearly all actives have a fitted effect of over 55% in size
Procedure, shortened: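 Cells were seeded at 2500 per well and rested 5 hr before a 24 hr compound exposure at 37 C. Viability was then gauged as cellular ATP by luciferase luminescence, with AC50 values fitted to the Hill equation.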

[8] = Cell Viability - LYMP2-018 (AID 985);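 also: plate controls were DMSO only for no effect and tetraoctylammonium bromide at 92 µM for full effect; nearly all actives have a fitted effect of over 50% in size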
Procedure, shortened: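 In this qHTS viability assay, cells are treated for 24 hr and cellular ATP is quantified by luciferase-based luminescence, with tetraoctylammonium bromide as positive control.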

[9] = Cell Viability - LYMP2-020 (AID 986);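 also: series mostly up to about 92 µM; cells exposed to compound for 24 h at 37 °C; plate controls were DMSO only for no effect and tetraoctylammonium bromide at 92 µM for full effect; nearly all actives have a fitted effect of over 55% in size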
Procedure, shortened: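 Cells at 2500 per well receive a 24 hr compound exposure at 37 C. Viability is measured as ATP-dependent luciferase luminescence, with AC50 modeled from qHTS concentration-response curves.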

[10] = Cell Viability - LYMP2-022 (AID 987)
Procedure, shortened: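 In this qHTS cytotoxicity screen, compound titrations were incubated 24 hr at 37 C with human lymphoblastoid cells in complete medium. Luciferase-based ATP luminescence provided the viability signal.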

[11] = Cell Viability - LYMP2-024 (AID 988);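 also: plate controls were DMSO only for no effect and 92 µM tetraoctylammonium bromide for full effect; nearly all actives have a fitted effect of over 60% in size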
Procedure, shortened: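 Cells at 2500 per well received compound for 24 hr after a 5 hr settling period. Viability was scored by CellTiter-Glo luminescence, with AC50 from Hill fits.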

[12] = Cell Viability - LYMP2-026 (AID 989);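 also: cells exposed to compound for 24 h at 37 °C; % is scaled to controls: 0 for no effect and ±100 for the full control effect; nearly all actives have a fitted effect of over 50% in size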
Procedure, shortened: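 Acute toxicity screen in complete culture medium, with 24 hr compound exposure at 37 C. Viability read as cellular ATP via luciferase reaction, with tetraoctylammonium bromide (6.4pM to 92 uM) as positive control.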

[13] = Cell Viability - LYMP1-002 - Assay at 24 hr (AID 993); also: % is scaled to controls: 0 for no effect and ±100 for the full control effect
Procedure, shortened: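 Viability was judged from intracellular ATP using a luciferase read-out, following a 24-hour compound incubation at 37 C of lymphoblastoid cells seeded at 2500 per well. Concentration-response data were fitted to the Hill equation for AC50.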

[14] = Cell Viability - LYMP1-002 - Assay at 40 hr (AID 994)
Procedure, shortened: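 Concentration-dependent ATP loss after 40 hr treatment at 37 C defined toxicity; AC50 values were obtained by fitting the standard Hill equation.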

[15] = qHTS Assay for Identification of Small Molecule Inducers of Hypoxia Response (AID 2120; active = well fitted curve in the direction sought with a large enough effect in the signal ratio, with a control signal flat, not every such curve was filed as active; the % refers to the signal ratio; also: 0% is about no effect)
Procedure, shortened: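 HRE-bla ME-180, 2500 cells/well, 0.5% dialyzed FBS medium; cpd titration, 17 h 37 degrees C; CCF4 2.5 h RT; Ex 405, Em 460/530 ratio -> %Activity, AC50.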

[16] = target: Bile acid receptor (Homo sapiens) (UniProt Q96RI1); assay: qHTS assay for small molecule agonists of farnesoid X receptor signaling (AID 588527; calls by dose curve;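 also: series mostly up to about 77 µM; 0% = vehicle basal and 100% = reference agonist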); details: HEK293T FXR-UAS-bla, beta-lactamase ratio, 16 h; stronger effect = higher value
Procedure, shortened: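 FXR-UAS-bla HEK293T cells (10% dialyzed FBS) preincubated 5-7 h at 37 C, then compounds at up to 92 uM for 16 h at 37 C. CCF4 beta-lactamase read-out after 2 h RT. Normalized to chenodeoxycholic acid (100 uM) and DMSO; Hill fit gave EC50 and efficacy.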

[17] = target: Glucocorticoid receptor (Homo sapiens) (UniProt P04150); assay: qHTS assay for small molecule agonists of glucocorticoid receptor signaling (AID 588532; active = well fitted curve in the direction sought with a large enough effect in the signal ratio, with a control signal flat; the % refers to the signal ratio;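 also: 100% = dexamethasone at 0.1 µM and 0% = DMSO only wells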); details: HeLa MMTV-bla, beta-lactamase ratio, agonist, 18 h; stronger effect = higher value; percent of dexamethasone control, DMSO zero
Procedure, shortened: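 Cells were plated and rested 3-5 h at 37 C, compounds were added in titration and incubated 18 h, then CCF4 substrate was loaded for 2 h at RT before reading blue/green fluorescence. EC50 came from Hill-equation fitting.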

[18] = target: Glucocorticoid receptor (Homo sapiens) (UniProt P04150); assay: qHTS assay for small molecule antagonists of glucocorticoid receptor signaling (AID 588533; active = well fitted inhibition curve with a large enough effect in the signal ratio, with a control signal flat, not every such curve was filed as active; the % refers to the signal ratio; also: % is scaled to controls: 0 for no effect and ±100 for the full control effect)
Procedure, shortened: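 Antagonist-mode qHTS: compound titrations added to GRE-bla HeLa cells, then dexamethasone 2 nM final; 18 h, 37 C. CCF4 FRET fluorescence normalized to dexamethasone and DMSO; IC50 from Hill fit.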

[19] = qHTS assay for small molecule antagonists of peroxisome proliferator-activated receptor delta signaling (AID 588535; active = well fitted inhibition curve with a large enough effect in the signal ratio, with a control signal flat, not every such curve was filed as active; the % refers to the signal ratio;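 as to max response: cells co-treated with a PPAR-delta agonist as stimulator during compound exposure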); details: HEK293T PPARd-UAS-bla, beta-lactamase FRET ratio, 18 h; 460 nm channel
Procedure, shortened: (§1)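 Beta-lactamase reporter read-out (405 nm excitation, 460/530 nm emission) after CCF4 loading for 2 hrs at RT. HEK293T PPAR-delta-UAS-bla cells, 2% charcoal/dextran FBS, compounds for 18 hrs at 37 C. Hill fit gave IC50 and efficacy.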

[20] = target: Peroxisome proliferator-activated receptor delta (Homo sapiens) (UniProt Q03181); assay: as above
Procedure, shortened: as §1

[21] = target: Peroxisome proliferator-activated receptor gamma (Homo sapiens) (UniProt P37231); assay: qHTS assay for small molecule agonists of peroxisome proliferator-activated receptor gamma signaling (AID 588536; active = well fitted curve in the direction sought with a large enough effect in the signal ratio, with a control signal flat, not every such curve was filed as active; the % refers to the signal ratio;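 also: 0% = DMSO basal wells and 100% = rosiglitazone at 2 µM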)
Procedure, shortened: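 Cells were plated and held 6–6.5 h at 37 C, then compounds were added as a titration series. After a further 16 h, CCF4 dye was loaded for 2 h at room temperature and emission at 460/530 nm recorded.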

[22] = target: Vitamin D3 receptor (Homo sapiens) (UniProt P11473); assay: qHTS assay for small molecule antagonists of vitamin D receptor signaling (AID 588541; calls by dose curve;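 also: receptor activated by calcitriol during compound treatment; series mostly up to about 77 µM; % is scaled to controls: 0 for no effect and ±100 for the full control effect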)
Procedure, shortened: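 VDR-UAS-bla HEK293T cells in 2% charcoal-stripped FBS were stimulated with 1-alpha,25-dihydroxyvitamin D3 (3 nM final) plus compound for 16 h at 37 C. The beta-lactamase CCF4 readout was normalized to 50 nM agonist and DMSO, and Hill fits gave IC50.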

[23] = target: Vitamin D3 receptor (Homo sapiens) (UniProt P11473); assay: qHTS assay for small molecule agonists of vitamin D receptor signaling (AID 588543; calls by dose curve;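 also: 0% = DMSO basal and 100% = reference agonist control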)
Procedure, shortened: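 Reporter cells (HEK293T, VDR-UAS-bla) were seeded in medium with 2% charcoal-stripped serum and incubated 5 h, then compounds in concentration series were added for 16 h at 37 °C. Stimulation was scaled between DMSO basal and 50 nM 1α,25-dihydroxyvitamin D3.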

Chain of Glucocorticoid receptor (Homo sapiens) (P04150 whole entry, looked up): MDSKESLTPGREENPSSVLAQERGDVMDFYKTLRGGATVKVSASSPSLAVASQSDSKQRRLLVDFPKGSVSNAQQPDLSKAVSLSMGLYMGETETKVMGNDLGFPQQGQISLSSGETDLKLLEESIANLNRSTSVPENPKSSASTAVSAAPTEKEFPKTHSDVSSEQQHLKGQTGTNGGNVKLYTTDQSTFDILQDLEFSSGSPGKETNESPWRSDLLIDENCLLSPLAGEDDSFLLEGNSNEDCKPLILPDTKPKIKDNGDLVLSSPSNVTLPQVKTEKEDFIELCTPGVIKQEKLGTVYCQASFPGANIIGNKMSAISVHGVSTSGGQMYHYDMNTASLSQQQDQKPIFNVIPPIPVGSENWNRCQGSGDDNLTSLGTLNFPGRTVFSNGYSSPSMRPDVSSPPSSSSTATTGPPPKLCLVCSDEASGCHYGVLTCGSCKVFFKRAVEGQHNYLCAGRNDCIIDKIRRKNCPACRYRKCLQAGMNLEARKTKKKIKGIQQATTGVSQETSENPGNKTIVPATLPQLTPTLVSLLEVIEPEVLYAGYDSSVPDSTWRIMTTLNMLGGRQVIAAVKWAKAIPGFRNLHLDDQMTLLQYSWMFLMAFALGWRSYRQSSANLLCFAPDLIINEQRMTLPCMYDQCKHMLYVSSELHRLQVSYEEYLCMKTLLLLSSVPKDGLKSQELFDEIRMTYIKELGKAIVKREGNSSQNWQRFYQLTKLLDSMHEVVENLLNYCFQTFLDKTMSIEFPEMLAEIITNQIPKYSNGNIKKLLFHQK
Chain of Vitamin D3 receptor (Homo sapiens) (P11473 whole entry, looked up): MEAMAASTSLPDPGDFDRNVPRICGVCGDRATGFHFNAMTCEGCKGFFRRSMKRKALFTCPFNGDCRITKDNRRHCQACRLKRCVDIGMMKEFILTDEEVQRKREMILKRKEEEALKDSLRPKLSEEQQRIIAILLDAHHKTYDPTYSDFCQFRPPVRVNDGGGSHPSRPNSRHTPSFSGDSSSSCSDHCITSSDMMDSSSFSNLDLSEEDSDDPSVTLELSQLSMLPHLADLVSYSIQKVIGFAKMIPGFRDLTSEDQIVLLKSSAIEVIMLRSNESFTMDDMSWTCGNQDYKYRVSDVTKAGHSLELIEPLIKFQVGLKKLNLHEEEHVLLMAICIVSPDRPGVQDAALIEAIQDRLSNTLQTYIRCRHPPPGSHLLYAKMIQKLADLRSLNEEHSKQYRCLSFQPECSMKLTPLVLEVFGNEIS
Chain of Peroxisome proliferator-activated receptor delta (Homo sapiens) (Q03181 whole entry, looked up): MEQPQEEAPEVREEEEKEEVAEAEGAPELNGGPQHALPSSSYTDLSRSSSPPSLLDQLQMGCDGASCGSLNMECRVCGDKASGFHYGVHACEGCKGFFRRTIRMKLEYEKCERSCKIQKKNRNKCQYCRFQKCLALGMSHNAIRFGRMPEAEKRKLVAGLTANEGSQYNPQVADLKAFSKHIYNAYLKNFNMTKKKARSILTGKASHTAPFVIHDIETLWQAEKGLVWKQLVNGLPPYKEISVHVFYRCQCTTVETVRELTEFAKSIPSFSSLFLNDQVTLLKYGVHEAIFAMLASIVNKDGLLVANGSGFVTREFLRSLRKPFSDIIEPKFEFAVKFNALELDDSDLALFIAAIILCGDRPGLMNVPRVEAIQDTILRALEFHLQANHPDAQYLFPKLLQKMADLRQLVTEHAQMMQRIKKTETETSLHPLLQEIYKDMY
Chain of Bile acid receptor (Homo sapiens) (Q96RI1 whole entry, looked up): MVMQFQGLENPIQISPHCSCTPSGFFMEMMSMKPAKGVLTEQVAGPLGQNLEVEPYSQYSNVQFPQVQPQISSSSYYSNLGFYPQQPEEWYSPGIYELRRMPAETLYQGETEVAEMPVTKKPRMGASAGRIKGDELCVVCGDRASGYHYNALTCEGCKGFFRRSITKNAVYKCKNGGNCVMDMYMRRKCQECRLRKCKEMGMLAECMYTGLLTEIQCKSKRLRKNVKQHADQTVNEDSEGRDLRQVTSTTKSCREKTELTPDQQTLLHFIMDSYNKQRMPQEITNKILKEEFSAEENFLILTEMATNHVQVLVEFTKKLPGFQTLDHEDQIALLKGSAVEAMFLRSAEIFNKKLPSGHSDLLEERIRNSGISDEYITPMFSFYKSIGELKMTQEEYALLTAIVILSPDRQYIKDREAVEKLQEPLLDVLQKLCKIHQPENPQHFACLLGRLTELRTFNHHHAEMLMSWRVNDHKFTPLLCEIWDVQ
Chain of Peroxisome proliferator-activated receptor gamma (Homo sapiens) (P37231 whole entry, looked up): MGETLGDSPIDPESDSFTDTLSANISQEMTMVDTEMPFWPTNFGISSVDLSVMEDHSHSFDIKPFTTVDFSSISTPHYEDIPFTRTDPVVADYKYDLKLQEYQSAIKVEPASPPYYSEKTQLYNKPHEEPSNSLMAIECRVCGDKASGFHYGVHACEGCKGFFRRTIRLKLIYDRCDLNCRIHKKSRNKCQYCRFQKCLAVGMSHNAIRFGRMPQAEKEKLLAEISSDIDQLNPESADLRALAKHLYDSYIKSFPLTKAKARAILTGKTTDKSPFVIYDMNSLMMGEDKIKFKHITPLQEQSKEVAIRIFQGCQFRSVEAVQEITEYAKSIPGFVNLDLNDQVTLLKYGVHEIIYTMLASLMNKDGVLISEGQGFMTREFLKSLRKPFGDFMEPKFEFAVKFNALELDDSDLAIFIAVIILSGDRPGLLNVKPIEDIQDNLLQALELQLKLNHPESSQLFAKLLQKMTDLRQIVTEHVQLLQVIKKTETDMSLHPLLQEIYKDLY

Clc1cc(Cl)c(-c2cc(Cl)c(Cl)cc2Cl)cc1Cl
34.2% and 61.4%: max response [19]
inactive: Potency [1] | Potency [2] | Potency [3] | Potency [4] | Potency [5] | Potency [6] | Potency [7] | Potency [8] | Potency [9] | Potency [10] | Potency [11] | Potency [12] | Potency [13] | Potency [14] | outcome [15] | activation [16] 4.83% | activation [17] 0.333% and 5.15% | Potency [18] | Potency [20] | outcome [21] | outcome [22] | outcome [23]

Reference: PubChem BioAssay (NCATS)
